{
  "source": "PubChem BioAssay (NCATS)",
  "note": "Records with an inconclusive call do not appear. Where a call stands in place of a potency, no number is given. A number with no mark means an inactive call. Activity calls are given as the source filed them. The call rests on the fitted dose curve; in most records, active means well fitted cell-killing curve with a large enough effect; inconclusive means small, poorly fitted or top-dose-only effect; inactive means flat fitted curve, though single readings scatter. Potency means the concentration at half of the fitted maximal effect.",
  "data": [
    {"assay": "Cellular viability qHTS for adrenocortical cancer (ACC) cell line NCI-H295R (AID 1963990); further: nearly all actives have a fitted effect of over 60% in size", "details": "CellTiter-Glo ATP luminescence, 48 h; series mostly up to 46.1 µM", "outline": "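IC50 and maximal efficacy derive from four-parameter logistic modelling of titration curves, with reads scaled between DMSO-only wells (0%) and doxorubicin hydrochloride (100% inhibition). Compounds spanned up to 46 uM over 48 h.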", "values": [
      {"smiles": "O=C(CCCl)NCCc1ccccc1", "Potency": "inactive"},
      {"smiles": "NC1=N[C@@]2(c3cc(NC(=O)c4ccc(F)cn4)ccc3F)COC[C@H]2CS1", "Potency": "inactive"},
      {"smiles": "C[C@H]1[C@H]2CC[C@H]3[C@@H]4CC=C5C[C@@H](N(C)C)CC[C@]5(C)[C@H]4CC[C@]23CN1C", "Potency": "inactive"},
      {"smiles": "CC(=O)Nc1ccc(CC(=O)O)cc1", "Potency": "inactive"},
      {"smiles": "O=C(CCl)Nc1cccc(NC2=NS(=O)(=O)c3ccccc32)c1", "Potency": "3.16 µM (active)"},
      {"smiles": "FC(F)(F)c1ccc(CNc2ccc(Cc3c[nH]c4ncccc34)cn2)cc1", "Potency": "11.2 µM (active)"},
      {"smiles": "COc1cc2c(cc1OC)CN(CCc1ccc(-n3nnc(-c4cc(OC)c(OC)cc4NC(=O)c4cc(=O)c5ccccc5o4)n3)cc1)CC2", "activity change, negative = viability loss": "-5.76% [at 0.587 µM]"},
      {"smiles": "OC[C@H]1O[C@@H](S[C@@H]2O[C@H](CO)[C@H](O)[C@H](n3cc(-c4cccc(F)c4)nn3)[C@H]2O)[C@H](O)[C@@H](n2cc(-c3cccc(F)c3)nn2)[C@H]1O", "Potency": "inactive"},
      {"smiles": "NC(=O)c1nc(F)c[nH]c1=O", "Potency": "inactive"},
      {"smiles": "CCN(CC)C(=O)/C(C#N)=C/c1cc(O)c(O)c([N+](=O)[O-])c1", "Potency": "inactive"},
      {"smiles": "COc1ccc(/C(C)=C/C(=O)O)c(OC)c1", "Potency": "inactive"},
      {"smiles": "NCCCC[C@H](N[C@@H](CCc1ccccc1)C(=O)O)C(=O)N1CCC[C@H]1C(=O)O", "Potency": "inactive"},
      {"smiles": "Cc1ccc(C(=O)Nc2ccc(CN3CCN(C)CC3)c(C(F)(F)F)c2)cc1C#Cc1cnc2[nH]ncc2c1", "Potency": "5.01 µM (active)"},
      {"smiles": "Cc1cc(C)cc(NC(=O)Cc2ccc(OC(C)(C)C(=O)O)cc2)c1", "Potency": "inactive"},
      {"smiles": "CCN(c1cc(C#CCN2CCOCC2)cc(C(=O)NCc2c(C)cc(C)[nH]c2=O)c1C)C1CCC(N(C)CCOC)CC1", "note": "(stereo not given)", "Potency": "inactive"},
      {"smiles": "CC[C@]1(O)CC2CN(CCc3c([nH]c4ccccc34)[C@@](C(=O)OC)(c3cc4c(cc3OC)N(C)[C@H]3[C@@](O)(C(=O)OC)[C@H](OC(C)=O)[C@]5(CC)C=CCN6CC[C@]43[C@@H]65)C2)C1", "note": "(stereo not given in full)", "Potency": "14.1 µM (active)"},
      {"smiles": "O=C(Nc1ccnc(NC(=O)C2CC2)c1)c1c(Cl)cccc1Cl", "Potency": "11.2 µM (active)"},
      {"smiles": "CC1(C)S[C@H]2[C@H](NC(=O)[C@@H](N)c3ccc(O)cc3)C(=O)N2[C@H]1C(=O)O", "Potency": "inactive"},
      {"smiles": "CC(=O)Oc1cccc(O)c1", "Potency": "inactive"},
      {"smiles": "CC[C@@H](C)Nc1cc(C(=O)NC2CC3CCC(C2)N3c2ccc(C(=O)C3CC3)cn2)c(C)cc1C(N)=O", "note": "(stereo not given in full)", "Potency": "0.355 µM (active)"},
      {"smiles": "CC1=C(/C=C/C(C)=C/C=C/C(C)=C/C(=O)O)C(C)(C)CCC1", "Potency": "inactive"},
      {"smiles": "[2H]C([2H])([2H])C(O)([C@@H](C)/C=C/[C@@H](C)[C@H]1CC[C@H]2/C(=C/C=C3C[C@@H](O)C[C@H](O)C3)CCC[C@]12C)C([2H])([2H])[2H]", "Potency": "inactive"},
      {"smiles": "CC(/C=C/[C@@H]1C[C@]1(C)c1ccc2c(c1)C(C)(C)CCC2(C)C)=C\\C(=O)O", "Potency": "inactive"},
      {"smiles": "Cc1c(F)cc(C(=O)NC2CC2)cc1-c1ccc(C(=O)NCC(C)(C)C)cn1", "Potency": "inactive"},
      {"smiles": "CC1=C(C(=O)O)N2C(=O)[C@@H](NC(=O)[C@H](N)c3ccc(O)cc3)[C@H]2SC1", "Potency": "inactive"},
      {"smiles": "CN1CCN(C(=O)c2ccc(-c3ccc4c(C=O)c(O)ccc4c3)s2)CC1", "Potency": "inactive"},
      {"smiles": "NC(=O)NNc1ccccc1", "Potency": "inactive"},
      {"smiles": "O=C(O)CNC(=O)c1nc(Cl)c2ccccc2c1O", "Potency": "inactive"},
      {"smiles": "CN(C)C/C=C/C(=O)Nc1cccc(C(=O)Nc2cccc(Nc3ncc(Cl)c(-c4c[nH]c5ccccc45)n3)c2)c1", "Potency": "1.12 µM (active)"},
      {"smiles": "CCCC1(CCC)CCC2(CCN(CCCN(CC)CC)C2)CC1", "Potency": "6.31 µM (active)"},
      {"smiles": "CCOC(=O)c1cc(=O)c2c(OCC(COc3cccc4oc(C(=O)OCC)cc(=O)c34)OC(=O)[C@@H](N)CCCCN)cccc2o1", "Potency": "inactive"},
      {"smiles": "NCC[C@H](O)C(=O)N[C@@H]1C[C@H](N)[C@@H](O[C@H]2O[C@H](CN)[C@@H](O)[C@H](O)[C@@H]2O)[C@H](O)[C@@H]1O[C@H]1O[C@H](CO)[C@@H](O)[C@H](N)[C@@H]1O", "activity change, negative = viability loss": "7.11% [at 0.587 µM]"},
      {"smiles": "O=S1(=O)OC(c2ccc(O)cc2)(c2ccc(O)cc2)c2ccccc21", "Potency": "inactive"},
      {"smiles": "CNCCn1c(=O)c2cc(OC)c(OC)cc2c2cnc3cc4c(cc3c21)OCO4", "Potency": "0.596 µM (active)"},
      {"smiles": "CCC(CC)CC1(C(=O)Nc2ccccc2SC(=O)C(C)C)CCCCC1", "Potency": "inactive"},
      {"smiles": "NC(CS)C(=O)O", "note": "(stereo not given)", "Potency": "inactive"},
      {"smiles": "C[C@H]1CNC(=O)c2cnn3ccc(nc23)N[C@H](C)c2cc(F)ccc2O1", "Potency": "8.91 µM (active)"},
      {"smiles": "O=C(c1ccccc1)c1ccccc1", "Potency": "inactive"},
      {"smiles": "COC(=O)[C@@H](N)Cc1ccc(O)c(O)c1", "Potency": "inactive"},
      {"smiles": "CCCc1ccc(OCC(=O)N2CCN(C(=O)COc3ccc(CCC)cc3OC)CC2)c(OC)c1", "Potency": "inactive"}
    ]}
  ]
}
